Source: PubChem (National Center for Advancing Translational Sciences (NCATS))
gsp antag = qHTS for Antagonists of gsp, the Etiologic Mutation Responsible for Fibrous Dysplasia/McCune-Albright Syndrome: qHTS; Potency, µM (titrated, usually from 76.9 µM), without a hit: at the top dose activity change, negative = inhibition, actives largely listed as inhibitors; gsp-mutant cells, cAMP HTRF, 30 min; 340,000 compounds, 0.4% hits; AID 624288, 2012; calls by dose curve; cell line not stated here;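 further: intracellular cAMP measured with PDE inhibitor Ro 20-1724 present during compound exposure; potency means the concentration at half of the fitted maximal effect; on the % scale 0 is the no-effect control and ±100 the full control effect; nearly all actives have a fitted effect of over 65% in size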
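HTRF cAMP read-out (cAMP-d2 plus anti-cAMP antibody-K in lysis buffer, 30 min RT). Before lysis, cells are exposed to compounds with […] for 30 min at 37C in DPBS containing Ca/Mg, BSA and Tween 20.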
RXFP1 agonist = qHTS Assay for Agonists of the Relaxin Receptor RXFP1; Potency, µM (titrated, usually from 57.5 µM), inactives show at the highest dose activation, actives largely listed as activators; AID 2676, 2010; HEK293T-RXFP1 cAMP TR-FRET, 30 min; response scale: percent of porcine relaxin response, buffer zero; Relaxin receptor 1 (Homo sapiens), Q9HBX9; 370,000 compounds, 0.3% hits; active means well fitted activation curve with a large enough effect; inconclusive means small, poorly fitted or top-dose-only effect; further: potency means the concentration at half of the fitted maximal effect; on the % scale 0 is the no-effect control and ±100 the full control effect; nearly all actives have a fitted effect of over 60% in size
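cAMP rise read by TR-FRET after 30 min, 37C compound exposure (up to 58 uM) in RXFP1-transfected HEK293 cells with Ro 20174 present. EC50 from Hill-equation fits, with 29 nM porcine relaxin as 100% and buffer as basal.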
gsp ag = qHTS for Agonist of gsp, the Etiologic Mutation Responsible for Fibrous Dysplasia/McCune-Albright Syndrome: qHTS; gsp mutant cells, cAMP HTRF, 30 min; Potency, µM (titrated, usually from 76.9 µM), inactives show at the top dose activation (cAMP increase), actives largely listed as activators; 340,000 compounds, 0.13% hits; active means well fitted activation curve with a large enough effect; inconclusive means small, poorly fitted or top-dose-only effect, or another doubt; inactive means no such curve, though single readings can be large or run the other way; cell line not stated here;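 further: phosphodiesterase inhibitor Ro 20-1724 added with compounds to block cAMP breakdown; potency means the concentration at half of the fitted maximal effect; nearly all actives have a fitted effect of over 60% in size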
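Cells stably selected in G418 were plated at 2000/well, grown 16-24 hr, then given compounds in DMSO with the PDE inhibitor […] (300 uM solution added) for 30 min at 37C; cAMP was read by HTRF.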
ClpP mod = qHTS Assay for Activators of ClpP | purified B. subtilis ClpP, FRET peptide cleavage, 20 min | Potency, µM (titrated, usually from 57.5 µM), for the others: at the top dose activity change, negative = active | 340,000 compounds, 1.9% hits | AID 651965, 2013; active means well fitted falling curve with a large enough effect; inconclusive means small, poorly fitted or top-dose-only effect; inactive means no such curve, though single readings can be large or run the other way; further: potency means the concentration at half of the fitted maximal effect; the source files actives as falling curves though it sought activators and does not explain the sign; nearly all actives have a fitted effect of over 65% in size
Target sequence (P80244 whole entry, looked up): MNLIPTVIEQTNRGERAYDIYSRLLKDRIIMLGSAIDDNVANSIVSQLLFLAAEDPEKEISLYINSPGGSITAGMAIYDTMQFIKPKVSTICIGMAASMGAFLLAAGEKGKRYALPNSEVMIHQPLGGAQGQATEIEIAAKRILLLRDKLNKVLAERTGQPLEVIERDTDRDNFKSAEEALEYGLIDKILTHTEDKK
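FRET quenching reversal measured ClpP activation: 10 microg/mL B. subtilis ClpP at pH 8 with the FRET-FV decapeptide, read at 430 nm after 320 nm excitation. The 20-min minus 0-min signal was scaled between DMSO/no-enzyme wells and ADEP (5.8 microM final).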
pAkt inh = HTS Assay for Inhibitors of Akt Phophorylation: Primary Screen | Neuro2A IGF-stimulated pAkt S473 HTRF, 20 min; hits give low values | activity change, % for hits at 50 µM | 360,000 compounds, 0.32% hits | AID 651550, 2012; in the data active means activity change below about -80%; inconclusive means mostly about -51% to -80%; further: on the % scale 0 is the no-effect control and ±100 the full control effect
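Single-point screen (50 µM final compound) in Neuro2A cells stimulated 20 min with 6 nM IGF at 37 deg C. After lysis, Ser473-phosphorylated Akt read by HTRF (ex 330 nm, em 615/665 nm) as the 665/615 ratio.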
RXFP1 antag = qHTS Assay for Antagonists of the Relaxin Receptor RXFP1; Relaxin receptor 1 (Homo sapiens), Q9HBX9; activity change, negative = inhibition, % at 57.5 µM; 350,000 compounds, 0.59% hits; AID 1259400, 2018; HEK293-RXFP1, relaxin-stimulated cAMP HTRF, 30 min; hits give low values;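 active means activity change of -60% or lower, but not beyond a set lower limit; inconclusive means change between -60% and -40%, or beyond the set limit; inactive means change above -40%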; further: on the % scale 0 is the no-effect control and ±100 the full control effect
The depositor's hits bear a star; i = inactive; ? = inconclusive; / = no result given; ! = not active in a repeat; [ ] = another dose, or the depositor's remark. Hits are enriched below; roughly 2.7% of the tested compounds scored in any of these assays.

SMILES	gsp antag	RXFP1 agonist	gsp ag	ClpP mod	pAkt inh	RXFP1 antag
COc1ccc(C2c3c(n(C)c4ccccc34)C(=O)N2CC(=O)Nc2c(C)cc(C)cc2C)cc1 (stereo not given)	/	4.4%	/	-2.8%	/	-13.9
C[C@]1(Cn2ccnn2)[C@H](C(=O)O)N2C(=O)C[C@H]2S1(=O)=O	/	/	/	/	/	-5.3
COc1ccc(CCNC(=O)C2CCC(=O)N(C3CCCCCC3)C2)cc1 (stereo not given)	50.1µM*	-1.9%	?	-4.5%	i	1.0
CN(C1CCCCC1)S(=O)(=O)c1ccc(NC(=O)Cn2nc(-c3ccc(F)cc3)ccc2=O)cc1	-2.5%	5.8%	8.1%	-23.7%	i	-3.3
O=C(OCc1ccccc1)C1=NNC2C(=O)N(c3ccccc3)C(=O)C12 (stereo not given)	14.6%	0.6%	7.7%[15.4 µM]	22.4µM*	i	-10.3
CCOC(=O)N1CCN(C(=O)CSCC(=O)Nc2nc(-c3ccc4c(c3)OCO4)cs2)CC1	35.5µM*	0.0%	-19.0%	-2.2%	i	2.3
CCN(CC)c1nn2c(=O)c(C(=O)NCc3cccc(C)c3)cnc2s1	/	3.3%	/	?	/	-17.3
COc1ccc(C(CNC(=O)c2oc3c(Cl)cccc3c2C)N2CCCC2)cc1 (stereo not given)	16.6%	0.9%	-4.8%[15.4 µM]	-0.5%	i	-19.7
O=S(=O)(Nc1cccc(-c2ccc(N3CCCCCC3)nn2)c1)c1ccc(F)cc1	?	2.1%	?	-4.8%	i	-76.2*!
CC1=C(C(=O)OCC2CCCO2)C(c2ccncc2)C2=C(CCCC2=O)N1 (stereo not given)	8.0%	1.3%	?	22.4µM*	i	/
CCOC(=O)C(Cc1ccccc1)NC(=O)CCc1nnc2ccc(N3CCOCC3)nn12 (stereo not given)	4.9%	27.4%	20µM*	-0.7%	i	29.5
CCCCNC(=O)c1ccc2c(=O)n(-c3ccccc3)c(=O)[nH]c2c1	/	?	/	4.2%	/	-4.5
COc1ccc(-c2c3c(=O)n(C)c(=O)n(C)c3cn2-c2ccc(O)cc2)cc1	4.2%	-1.0%	23.0%[15.4 µM]	/	i	0.0
O=C(O)c1c(Cl)c(Cl)c(Cl)c(Cl)c1C(=O)N1CCOCC1	-0.7%	2.3%	-23.3%	-1.3%	i	-13.4
COc1ccc(-c2nc3c(=O)n(C)c(=O)nc-3n(C)n2)cc1	/	/	/	-2.9%	/	/
Cc1c(C(=O)Nc2ccc(F)cc2)c2ccccn2c1CCc1ccncc1	11.2µM*	0.1%	2.4%[15.4 µM]	/	i	-16.0
CC(C)c1ccc(NC(=O)c2cn(C3CCCCC3)c(=O)c3c2c2ccccc2n3C)cc1	/	6.8%	/	25.1µM*	/	-2.5
COc1ccc(Nc2nc(N)nc(CSc3nc(C)cc(C)n3)n2)cc1	-6.0%	0.7%	7.0%[15.4 µM]	-25.3%	i	-2.0
O=C(Nc1ccc(N2CCC(c3ccccc3)C2)c(C(=O)O)c1)c1ccc(Cl)cc1 (stereo not given)	/	5.1%	/	0.5%	/	-5.5
COc1cc(-c2ccccc2)nc2ccccc12	?	-2.2%	-0.9%	-0.4%	i	-2.0
COc1ccccc1N(CN1CCCC1=O)C(=O)c1c(F)cccc1Cl	3.0%	-1.3%	7.1%	-2.1%	i	6.2
COc1ccc(C)c2sc(NC(=O)c3ccc(S(=O)(=O)N4CCCCC4)cc3)nc12	/	-1.8%	/	-3.2%	/	/
CCOc1cnc(-c2ccc(OC)cc2)o1	4.9%	1.3%	3.5%	25.1µM*	i	-3.1
CC(=O)OCC1OC(n2c(S)c(C#N)c(-c3ccccc3)c(C#N)c2=O)C(OC(C)=O)C(OC(C)=O)C1OC(C)=O (stereo not given)	15.8%	/	?	-10.5%	i	5.5
CCOc1cc2c(cc1/C=C(/C#N)c1ccc(C(=O)O)cc1)OCO2	35.5µM*	-2.2%	-1.1%	/	i	-5.1
SMILES	gsp antag	RXFP1 agonist	gsp ag	ClpP mod	pAkt inh	RXFP1 antag
O=C(Nc1ccc(C(=O)c2ccccc2)cc1)c1ccccc1	39.8µM*	3.7%	-0.2%[15.4 µM]	-0.7%	i	-31.2
CC(=O)Nc1ccc(C)cc1-c1nc2ccccc2n(Cc2cccc(Br)c2)c1=O	/	-0.8%	/	0.1%	/	-12.6
CCOc1ccc(Nc2ncnc3c2nc2n3CCCC2)cc1	/	9.6%	/	-0.4%	/	-3.6
CCOC(=O)Nc1cc(=O)c2ccccc2o1	14.3%	2.8%	-26.6%	31.6µM*	/	-9.5
CC(C)c1ccc(CNc2nc(-c3ccco3)nn2S(=O)(=O)c2ccc3ccccc3c2)cc1	/	-1.2%	/	-4.5%	/	-6.0
COc1ccc2[nH]c(=O)c(CN(Cc3cccs3)Cc3nnnn3C(C)(C)C)cc2c1	-18.3%	5.5%	-27.6%	31.6µM*	i	2.7
CC(C)(C)c1ccc(C(=O)N/N=C2\C3CN4CCN(C3)CC2(c2ccccc2)C4)cc1	7.6%	4.1%	-47.6%	22.4µM*	i	-10.0
O=C(NCc1ccc(F)cc1F)c1cc(COc2c(F)cccc2F)on1	8.6%	2.3%	0.4%[15.4 µM]	17.8µM*	i	-3.2
O=C(O)CCC(=O)N1N=C(c2cccs2)CC1c1cn(-c2ccccc2)nc1-c1ccccc1 (stereo not given)	?	0.1%	-50.4%	14.1µM*	/	-14.5
Cc1cc(C)c(-c2cc(C(F)(F)F)no2)c(=O)[nH]1	13.8%	1.0%	-23.0%	17.8µM*	i	-11.3
Cc1ccccc1C(=O)NC1CCCCCCC1	9.7%	0.8%	-3.2%	2.4%	i	-4.5
COCCn1cc(C(=O)N2CCC(C)CC2)c2c3ccccc3n(C)c2c1=O	-3.4%	3.6%	-37.4%	15.8µM*	i	-0.4
O=c1c2ccccc2nc(COc2ccccc2)n1/N=C/c1ccc(O)cc1O	?	4.7%	12.2%	10.0%	i	-70.9*
NCC(=O)c1c[nH]c2ccccc12	/	/	/	-4.9%	/	/
Cc1ccc(-n2nc3c(=O)n(CC(=O)NCCc4ccc(Cl)cc4)nc(C)c3c2C)cc1	-17.0%	4.0%	28.1%	1.7%	i	3.5
COc1ccccc1CCC(=O)OCC(=O)Nc1ccc(C(N)=O)cc1	12.0%	1.0%	-0.4%[15.4 µM]	/	i	-0.4
N#Cc1c(-c2ccco2)cc(-c2ccc(F)cc2)nc1N	5.1%	0.5%	-19.4%	35.5µM*	i	-15.1
